Where “and” joins values, the source holds several entries; their conditions need not be identical. Identical values can stand only once. This is part of a sample that, as a whole, favours compounds with a hit. Of some 83,000 tested, about 20% had one in any assay.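 Plates (96-well) were seeded with cells, treated with compound at one concentration, and incubated for 48 hours before percent growth was determined.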 Calls of active or inactive are those of the source. Rule for the calls: active = growth percent below 10; inactive = the rest.
What was measured:
Test in all cases: NCI-60 one-dose screen, 48 h (100 = growth as untreated, 0 = no growth, -100 = all killed)
Details in all cases: 10 µM unless noted
HCT-15 colon = test system: HCT-15 colon
HT29 colon = test system: HT29 colon
SNB-75 CNS = test system: SNB-75 CNS
SNB-19 CNS = test system: SNB-19 CNS
U251 CNS = test system: U251 CNS
PC-3 prostate = test system: PC-3 prostate
SK-MEL-5 melanoma = test system: SK-MEL-5 melanoma
UACC-62 melanoma = test system: UACC-62 melanoma
LOX IMVI melanoma = test system: LOX IMVI melanoma
SK-MEL-28 melanoma = test system: SK-MEL-28 melanoma
SK-MEL-2 melanoma = test system: SK-MEL-2 melanoma
EKVX NSCLC = test system: EKVX NSCLC
SN12C renal = test system: SN12C renal
UO-31 renal = test system: UO-31 renal
TK-10 renal = test system: TK-10 renal
ACHN renal = test system: ACHN renal
CAKI-1 renal = test system: CAKI-1 renal
A498 renal = test system: A498 renal
CCRF-CEM leukemia = test system: CCRF-CEM leukemia
MOLT-4 leukemia = test system: MOLT-4 leukemia

Measured: growth

O=C(Nc1ccc2ncsc2c1)c1csc(Nc2ccc3[nH]ncc3c2)n1
active: SK-MEL-5 melanoma 9.43%
inactive: HCT-15 colon 26% | HT29 colon 19.4% | SNB-75 CNS 21.6% | SNB-19 CNS 41.2% | U251 CNS 38.6% | PC-3 prostate 40.6% | UACC-62 melanoma 22.7% | LOX IMVI melanoma 45% | SK-MEL-28 melanoma 69.2% | SK-MEL-2 melanoma 50.6% | EKVX NSCLC 58.6% | SN12C renal 49.9% | UO-31 renal 50.3% | TK-10 renal 55.2% | ACHN renal 50.5% | CAKI-1 renal 30.3% | A498 renal 36.8% | CCRF-CEM leukemia 23% | MOLT-4 leukemia 49.8%

O=C(Nc1ccc(Cl)c(Cl)c1)Nc1ccc(Cl)c(Cl)c1
inactive: EKVX NSCLC 23.1%
-83.4% (active) and 14.8% (inactive): SN12C renal
-97.2% (active) and 34.6% (inactive): SK-MEL-5 melanoma
-78.8% (active) and 34.9% (inactive): SK-MEL-28 melanoma
-80.2% (active) and 11.1% (inactive): PC-3 prostate
-16.7% (active) and 18.2% (inactive): HCT-15 colon
-62% (active) and 26.5% (inactive): SNB-19 CNS
-89.2% (active) and 12.2% (inactive): UACC-62 melanoma
-96.9% (active) and 35.3% (inactive): TK-10 renal
-94.2% (active) and 38.3% (inactive): SNB-75 CNS
-78.9% (active) and 45.5% (inactive): SK-MEL-2 melanoma
-28.5% (active) and 20.8% (inactive): MOLT-4 leukemia
active: HT29 colon -82.6% and 7.52% | LOX IMVI melanoma -89.4% and 9.39% | UO-31 renal -88.8% and -9.62% | ACHN renal -85.8% and 7.07% | CAKI-1 renal -90.8% and -2.12% | A498 renal -90.1% and -0.946%
-84.3% (active) and 13.3% (inactive): U251 CNS
-14% (active) and 21.4% (inactive): CCRF-CEM leukemia

C=C[C@]1(C)C=C2CC[C@@H]3C(C)(C)C(=O)CC[C@@]3(C)[C@@H]2CC1
inactive: HCT-15 colon 106% | HT29 colon 102% | SNB-75 CNS 90.5% | SNB-19 CNS 108% | U251 CNS 98.5% | PC-3 prostate 98.8% | SK-MEL-5 melanoma 109% | UACC-62 melanoma 97.9% | LOX IMVI melanoma 99.5% | SK-MEL-28 melanoma 113% | SK-MEL-2 melanoma 106% | EKVX NSCLC 101% | SN12C renal 99% | UO-31 renal 17.9% | TK-10 renal 98.7% | ACHN renal 106% | CAKI-1 renal 84% | A498 renal 90.6% | CCRF-CEM leukemia 101% | MOLT-4 leukemia 109%

O=c1c(/C=C/c2ccco2)nnc2sc(Nc3ccc(Cl)cc3)nn12
inactive: HCT-15 colon 108% | HT29 colon 93.5% | SNB-75 CNS 79.9% | SNB-19 CNS 94.2% | U251 CNS 108% | PC-3 prostate 92.2% | SK-MEL-5 melanoma 93.5% | UACC-62 melanoma 92.4% | LOX IMVI melanoma 97.6% | SK-MEL-28 melanoma 108% | SK-MEL-2 melanoma 95.6% | EKVX NSCLC 90.9% | SN12C renal 107% | UO-31 renal 79% | TK-10 renal 146% | ACHN renal 98.2% | CAKI-1 renal 98.5% | A498 renal 108% | CCRF-CEM leukemia 98% | MOLT-4 leukemia 95.7%

COc1ccc(CCNC(=O)COc2cc3c(Nc4ccc(F)c(Cl)c4)ncnc3cc2OC)cc1OC
inactive: HCT-15 colon 91.2% | HT29 colon 95.5% | SNB-75 CNS 94.6% | SNB-19 CNS 84.2% | U251 CNS 103% | PC-3 prostate 92.1% | SK-MEL-5 melanoma 92.5% | UACC-62 melanoma 95.7% | LOX IMVI melanoma 90.1% | SK-MEL-28 melanoma 98.4% | SK-MEL-2 melanoma 86.9% | EKVX NSCLC 78.2% | SN12C renal 85.2% | UO-31 renal 46.8% | TK-10 renal 37.4% | ACHN renal 49% | CAKI-1 renal 46.5% | A498 renal 55.6% | CCRF-CEM leukemia 100% | MOLT-4 leukemia 93.4%

CC(=O)Nc1c(I)c(NC(C)=O)c(I)c(C(=O)O)c1I
inactive: HCT-15 colon 98.5% and 131% | HT29 colon 108% and 118% | SNB-75 CNS 82% and 124% | SNB-19 CNS 107% | U251 CNS 102% and 106% | PC-3 prostate 88.2% and 101% | SK-MEL-5 melanoma 103% and 105% | UACC-62 melanoma 105% and 119% | LOX IMVI melanoma 95.8% and 111% | SK-MEL-28 melanoma 115% and 108% | SK-MEL-2 melanoma 111% and 93.8% | EKVX NSCLC 102% and 90.6% | SN12C renal 102% and 106% | UO-31 renal 76.3% and 88.3% | TK-10 renal 120% and 101% | ACHN renal 96.9% and 112% | CAKI-1 renal 89.8% and 91.3% | A498 renal 107% and 123% | CCRF-CEM leukemia 95.9% and 105% | MOLT-4 leukemia 96.9% and 90.1%

N#Cc1c(N)nnn1Cc1cc(=O)oc2ccc(O)cc12
inactive: HCT-15 colon 110% | HT29 colon 102% | SNB-75 CNS 100% | SNB-19 CNS 102% | U251 CNS 103% | PC-3 prostate 97.3% | SK-MEL-5 melanoma 97.9% | UACC-62 melanoma 99.9% | LOX IMVI melanoma 102% | SK-MEL-28 melanoma 112% | SK-MEL-2 melanoma 117% | EKVX NSCLC 117% | SN12C renal 106% | UO-31 renal 90.5% | TK-10 renal 104% | ACHN renal 106% | CAKI-1 renal 107% | A498 renal 102% | CCRF-CEM leukemia 93.8% | MOLT-4 leukemia 109%

Cc1ccc(S(=O)(=O)OC[C@@]2(C)CC[C@]3(C)CC[C@]4(C)C(=C3C2)C=C[C@@H]2[C@@]3(C)CCCNC(C)(C)[C@@H]3CC[C@]24C)cc1
inactive: SNB-75 CNS 82.9% | SNB-19 CNS 47.8% | PC-3 prostate 43.5% | SK-MEL-5 melanoma 76.5% | UACC-62 melanoma 61.1% | SK-MEL-28 melanoma 96.7% | EKVX NSCLC 88.9% | UO-31 renal 71.6% | TK-10 renal 68.6% | A498 renal 104%
active: HCT-15 colon -74.5% | HT29 colon -69.2% | U251 CNS -95.9% | LOX IMVI melanoma -99.2% | SK-MEL-2 melanoma 9.43% | SN12C renal 7.76% | ACHN renal -46.6% | CAKI-1 renal 1.61% | CCRF-CEM leukemia 0.849% | MOLT-4 leukemia -24.8%

CCN1C(=S)N(CC)C2C1NC(=S)N2/N=C/C=C/c1ccccc1 (stereo not given)
inactive: HCT-15 colon 26.5% | SNB-19 CNS 31.4% | U251 CNS 27.7% | PC-3 prostate 36.5% | SK-MEL-5 melanoma 25% | UACC-62 melanoma 24.5% | LOX IMVI melanoma 37.6% | SK-MEL-28 melanoma 53.6% | SK-MEL-2 melanoma 46.7% | EKVX NSCLC 62.5% | SN12C renal 40.8% | UO-31 renal 40% | TK-10 renal 69.2% | ACHN renal 39.3% | CAKI-1 renal 30.4% | CCRF-CEM leukemia 14.7% | MOLT-4 leukemia 26.4%
active: HT29 colon 5.26% | SNB-75 CNS -21.6% | A498 renal 0.507%

CCCn1nc(C(=O)N2CCCCC2)c2c1CCC(N1CCC(c3ccncc3)CC1)C2 (stereo not given)
inactive: HCT-15 colon 105% | HT29 colon 100% | SNB-75 CNS 96.1% | SNB-19 CNS 102% | U251 CNS 101% | PC-3 prostate 101% | SK-MEL-5 melanoma 102% | UACC-62 melanoma 112% | LOX IMVI melanoma 98.1% | SK-MEL-28 melanoma 115% | SK-MEL-2 melanoma 105% | EKVX NSCLC 100% | SN12C renal 118% | UO-31 renal 92.7% | TK-10 renal 101% | ACHN renal 105% | CAKI-1 renal 95.8% | A498 renal 109% | CCRF-CEM leukemia 101% | MOLT-4 leukemia 108%

COc1ccc(-c2[nH]c3ccccc3c2-c2ccc(OC)cc2)cc1
inactive: HCT-15 colon 39.8% | HT29 colon 29.8% | SNB-75 CNS 31.5% | SNB-19 CNS 53.6% | U251 CNS 44% | PC-3 prostate 47.5% | SK-MEL-5 melanoma 58.1% | UACC-62 melanoma 56.7% | LOX IMVI melanoma 46.3% | SK-MEL-28 melanoma 51.4% | SK-MEL-2 melanoma 64.6% | EKVX NSCLC 73.8% | SN12C renal 63.4% | UO-31 renal 67.7% | TK-10 renal 87.4% | ACHN renal 65.3% | CAKI-1 renal 63.2% | A498 renal 45% | MOLT-4 leukemia 49.9%
active: CCRF-CEM leukemia 9.28%

C=CCNC(=O)Cc1c(-c2ccc(OC)cc2)oc2c(OC)c3c(c(OC)c12)OCO3
inactive: HCT-15 colon 86.7% | HT29 colon 86.5% | SNB-75 CNS 96.4% | SNB-19 CNS 95.3% | U251 CNS 105% | PC-3 prostate 95.2% | SK-MEL-5 melanoma 96.3% | UACC-62 melanoma 89% | LOX IMVI melanoma 93% | SK-MEL-28 melanoma 109% | SK-MEL-2 melanoma 108% | EKVX NSCLC 107% | SN12C renal 94.6% | UO-31 renal 80.8% | TK-10 renal 110% | ACHN renal 104% | CAKI-1 renal 87.8% | A498 renal 55% | CCRF-CEM leukemia 94.1% | MOLT-4 leukemia 99.7%

Reference: PubChem BioAssay (NCI)
